Among the data in PubChem BioAssay (NCI) are growth values, retold here.

In this assay the test system is MDA-MB-468 breast. In words: NCI-60 one-dose screen, 48 h (100 = growth as untreated, 0 = no growth, -100 = all killed). The note with it: 10 µM unless noted.

“And” between values parts separate entries of the source, which are not always exact repeats. Equal values may be shown once. The panel holds about 83,000 compounds, 20% with a hit somewhere; the sample as a whole holds those more often.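 Compound tested at a single concentration for 48 hours in 96-well plates; a percent growth value below 10 was scored as active.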 The source made the active and inactive calls.

For the molecule `Nc1ccc(Nc2ncnc3sc4c(c23)CCN(Cc2ccccc2)C4)cc1`, the growth was 90.4% (inactive). As for `CC(C)OP(=O)(CCC(=O)c1c[nH]c2ccccc12)OC(C)C`, the growth is 107% (inactive).

Take `Cc1nn2c(-c3nc4ccc(Cl)cc4[nH]3)c(-c3ccc(F)cc3)nc2s1`: the growth is 102% (inactive). `CN(C)Cc1c(-c2ccccc2)[nH]c2ccccc12`: the growth was 103% (inactive). The figure for `C=C(C)[C@@H]1CC[C@]2(C(=O)NC(C)=O)CC[C@]3(C)[C@H](CC[C@@H]4[C@@]5(C)CCCNC(C)(C)[C@@H]5CC[C@]43C)[C@@H]12` is -20.3% (active). In the case of `CN(C)CC/C=C1\c2ccccc2Sc2ccc(Cl)cc21`, the growth was 8.92% (active). As for `Clc1ccc(-c2nc3ccc(/C(=N\N=C\c4ccccc4)c4ccccc4)cc3[nH]2)cc1`, the growth is 79.1% (inactive). Next, `CCN(Cc1ccc(CN(CC)C(=O)C(Cl)(Cl)Cl)cc1)C(=O)C(Cl)(Cl)Cl`: 62.5% (inactive); `C/C(O)=C(/C=N\C(=S)Nc1ccc(S(=O)(=O)Nc2nccs2)cc1)C(=O)Nc1ccccc1C`: 82% (inactive). Next, `CC(=O)c1cc2c(N)c(C(=O)Nc3cccc(F)c3C)sc2nc1C`: 54.2% (inactive); `CN(C)c1nc(N)c(N=O)c(N)n1`: 114% (inactive). Consider `COc1ccc(-c2cc(C(=O)Nc3ccc(Br)cc3)nc3[nH]c(=O)sc23)cc1`, for which the growth was 33.2% (inactive). For `O=C(O)/C(=C/c1ccc(O)cc1)c1ccccc1`, the growth is 96.9% (inactive). The figure for `Cc1ccc(C2(C)NC(=O)N(CC(=O)Nc3cccc(C)c3)C2=O)cc1` (configuration not stated) is 89% (inactive); for `COc1ccc(/C=C2/CN(CCC#N)C/C(=C\c3ccc(OC)cc3)C2=O)cc1` it is -28% (active). For `CCOC(=O)C(CNc1ccccc1)C(=O)OCC`, the growth is 93.3% (inactive).

Take `CC(C)C1=CC2=C(C=O)C[C@@H]3[C@](C)(CCC[C@@]3(C)C(=O)OCC#CCN3CCCC3)[C@H]2CC1`: the growth was 51.3% (inactive). Next, `O=C1CNCCN1`: 106% (inactive); `CCOc1ccc2cc(-c3nn(CC4CCNCC4)c4ncnc(N)c34)ccc2c1`: 93.3% (inactive) and 40.5% (inactive); `COc1ccc(-c2nc(N)ncc2Oc2ccccc2OC)c(O)c1`: -2.89% (active). The figure for `O=C(Nc1ccc(Br)cc1)C1=NCCCCN1` is 97.6% (inactive). Next, `O=c1[nH]c2ccccc2n2cc3cccnc3c12`: -5.08% (active); `COC(=O)c1ccc(NC(N)=NCC(C)(C)COc2ccc(C(F)(F)F)cc2)nc1`: 17.1% (inactive). As to `COc1cc2c3c(n([C@@H]4CCOC4)c(=O)c2cc1OC)-c1cc2c(cc1C3=O)OCO2`, the growth is 11.2% (inactive). Next, `Cc1ccc2cnc(N)c(C#Cc3cncc(C(=O)Nc4ccc(CN5CCN(C)CC5)c(C(F)(F)F)c4)c3)c2c1`: -87.1% (active); `NNC(=O)c1nc2ccccc2[nH]1`: 126% (inactive); `CNC(=O)c1cc(Oc2ccc(NC(=O)c3nc(S(C)(=O)=O)sc3-c3ccc(F)cc3)cc2)ccn1`: -4.37% (active).
